In all, about 39,000 compounds went through this assay and about 1,500 (3.8%) were called active. The sample holds actives, similar compounds and a random draw of the others, so the mix is not that of the screen.

In this assay the test system is HSkMC (human skeletal muscle cells). The assay can be described thus: cytotoxicity call (relative viability < 0.9). The following applies: 10 µM.
For `C[C@H](CO)N1C[C@H](C)[C@@H](CN(C)S(=O)(=O)c2ccc(Cl)cc2)Oc2ccc(N(C)C)cc2C1=O`, the cytotoxicity call is “inactive”.
Turning to `COc1ccc(S(=O)(=O)Nc2ccc3c(c2)C(=O)N([C@H](C)CO)C[C@H](C)[C@@H](CN(C)C(=O)c2ccccc2)OCCCC[C@H](C)O3)cc1`, the cytotoxicity call was “inactive”.
Turning to `C[C@H](CO)N1C[C@H](C)[C@H](CN(C)S(C)(=O)=O)Oc2c(NS(=O)(=O)c3cn(C)cn3)cccc2C1=O`, the cytotoxicity call is “inactive”.
Take `CC(C)(C)[S@@](=O)N1Cc2cc(C(=O)N[C@H]3CCN(Cc4ccccc4)C3)nc(-c3cccc(-c4ccncc4)c3)c2[C@H]1CCO`: the cytotoxicity call was “inactive”.
For `COc1ccc(C[C@H](N)C(=O)N[C@H]2[C@@H](O)[C@H](n3cnc4c(N(C)C)ncnc43)O[C@@H]2CO)cc1`, the cytotoxicity call was “active”.
As for `CC(N)(Cc1ccc2c(c1)OCO2)C(=O)O` (configuration not stated), the cytotoxicity call is “inactive”.
For `C[C@H]1CN([C@@H](C)CO)C(=O)Cc2cc(NS(=O)(=O)c3ccc(F)cc3)ccc2O[C@@H]1CN(C)Cc1ccc(-c2ccccc2)cc1` the value was “active”; for `C[C@@H]1CN([C@@H](C)CO)C(=O)c2cc(NC(=O)Nc3ccc(F)cc3)ccc2O[C@H]1CN(C)Cc1ccc(Cl)c(Cl)c1`, “inactive”; for `Cc1ccc(/C=N/N(C)C2=NCCN2)o1`, “inactive”.
`C[C@@H]1CN([C@H](C)CO)C(=O)c2cccc(NC(=O)Nc3ccc(F)cc3)c2O[C@H]1CN(C)Cc1ccc(Cl)c(Cl)c1`: the cytotoxicity call is “active”.
Take `C[C@@H]1CN([C@@H](C)CO)C(=O)c2cc(NS(=O)(=O)c3cccs3)ccc2O[C@@H]1CN(C)Cc1ccncc1`: the cytotoxicity call is “inactive”.
For the compound `C[C@@H]1CN([C@H](C)CO)S(=O)(=O)c2ccc(/C=C/c3ccccc3)cc2O[C@@H]1CN(C)C(=O)Nc1cc(F)ccc1F`, the cytotoxicity call was “inactive”.
Under `C[C@@H]1CN([C@H](C)CO)C(=O)c2cccc(NC(=O)c3ccc(-c4nccs4)cc3)c2O[C@H]1CN(C)Cc1ccc(C(F)(F)F)cc1` stands “active”; under `C[C@H](CO)N1C[C@H](C)[C@@H](CN(C)S(=O)(=O)c2ccc(Cl)cc2)OCc2cn(nn2)CCCC1=O`, “inactive”; under `C[C@@H]1CN([C@@H](C)CO)C(=O)c2cc(NS(=O)(=O)c3cccs3)ccc2O[C@@H](C)CCCCO[C@@H]1CN(C)Cc1ccccc1`, “inactive”.
For the compound `C[C@H]1CN([C@@H](C)CO)C(=O)Cc2cc(NC(=O)Nc3ccccc3)ccc2O[C@H]1CN(C)Cc1ccc(-c2ccccc2)cc1`, the cytotoxicity call was “inactive”.
Take `CN1C(=O)c2cc(NC(=O)c3cccs3)ccc2OC[C@H]2O[C@@H](CC(=O)NCC(F)(F)F)CC[C@H]21`: the cytotoxicity call is “inactive”.
For `c1ccc(-c2nn(-c3ccccc3)c3c2cnc2ccccc23)cc1` the value was “inactive”; for `COc1ccc2cc3[n+](cc2c1OC)CCc1cc2c(cc1-3)OCO2.[Cl-]`, “inactive”; for `CCn1c(N)c(C(N)=O)sc1=S`, “inactive”.
For the compound `N[C@@H]1CONC1=O`, the cytotoxicity call was “inactive”.
Consider `C[C@@H]1CN([C@H](C)CO)C(=O)CCCn2cc(nn2)CO[C@H]1CN(C)S(=O)(=O)c1ccc(Oc2ccccc2)nc1`, for which the cytotoxicity call is “inactive”.
As for `Cc1[nH]c(=O)[nH]c(=O)c1S(=O)(=O)N1CCC[C@H](C(=O)NCCc2c[nH]c3ccc(F)cc23)C1`, the cytotoxicity call is “inactive”.
On to `CN1C(=O)c2cc(NC(=O)c3ccc(C(F)(F)F)cc3)ccc2OC[C@@H]2O[C@H](CC(=O)NC3Cc4ccccc4C3)CC[C@@H]21`, for which the cytotoxicity call is “inactive”.
As for `Cc1ccc(S(=O)(=O)N(C)C[C@H]2Oc3c(NC(=O)Nc4ccc(C(F)(F)F)cc4)cccc3C(=O)N([C@H](C)CO)C[C@H]2C)cc1`, the cytotoxicity call is “active”.
On to `Cc1ccc2c(=O)c3ccccc3n(CCCN)c2c1C`, for which the cytotoxicity call is “inactive”.
Under `CCn1nc(C)c([C@@H](C)N)c1C` stands “inactive”.
As to `Nc1ncnc2c1ncn2[C@H]1C[C@H](O)[C@@H](CO)O1`, the cytotoxicity call is “inactive”.
In the case of `CC1(C)[C@H]2CC[C@@]1(C)c1nn(-c3ccccc3)c(C(F)(F)F)c12`, the cytotoxicity call is “inactive”.
For `C[C@@H]1CN([C@@H](C)CO)C(=O)c2cc(N(C)C)ccc2O[C@@H](C)CCCCO[C@@H]1CN(C)C(=O)Nc1cccc2ccccc12` the value was “inactive”; for `Cc1noc(C)c1NC(=O)Nc1ccc2c(c1)C(=O)N([C@H](C)CO)C[C@@H](C)[C@H](CN(C)Cc1ccc(-c3ccccc3)cc1)O2`, “inactive”; for `C[C@H](CO)N1C[C@H](C)[C@H](CN(C)Cc2ccc(C(F)(F)F)cc2)Oc2ccc(NC(=O)Nc3ccc(C(F)(F)F)cc3)cc2C1=O`, “active”.
On to `C[C@H]1CN([C@@H](C)CO)C(=O)c2cccc(NS(=O)(=O)c3cccs3)c2O[C@@H]1CN(C)S(=O)(=O)c1cn(C)cn1`, for which the cytotoxicity call is “inactive”.
For the compound `CCCC[P+](CCCC)(CCCC)Cc1ccc(NC(=O)[C@@H](Cc2ccc3ccccc3c2)N=C(NC2CCCCC2)NC2CCCCC2)cc1`, the cytotoxicity call was “active”.
For `C[C@H]1CN([C@@H](C)CO)C(=O)c2cccc(NC(=O)c3cnccn3)c2O[C@@H]1CN(C)CC1CCCCC1` the value was “inactive”.
Regarding `C[C@@H]1CN([C@H](C)CO)C(=O)Cc2cc(NC(=O)Nc3ccc(C(F)(F)F)cc3)ccc2O[C@H]1CN(C)Cc1ccc(C(F)(F)F)cc1`, the cytotoxicity call is “active”.
`C[C@H]1CN([C@@H](C)CO)C(=O)Cc2cc(NC(=O)Cn3cnnn3)ccc2O[C@H]1CN(C)Cc1ccncc1`: the cytotoxicity call was “inactive”.
Take `C[C@@H]1CN([C@@H](C)CO)C(=O)Cc2cc(NC(=O)Nc3ccc(C(F)(F)F)cc3)ccc2O[C@H]1CN(C)Cc1ccc(C(=O)O)cc1`: the cytotoxicity call is “inactive”.
For `COCCOC(=O)N1C(=O)[C@@]2(c3cc(C#CC4=CCCCC4)ccc31)[C@H](c1ccc(OCCO)cc1)N1[C@H](c3ccccc3)[C@H](c3ccccc3)OC(=O)[C@H]1[C@@H]2C(=O)N1CCc2cc(OC)c(OC)cc2C1` the value was “inactive”; for `COC(=O)C1=C(C#N)NC(C)=C(C(=O)OC(C)C)C1c1cccc([N+](=O)[O-])c1` (configuration not stated), “inactive”; for `CNC(=O)C(=O)Nc1cc(Cl)ccc1C#N`, “inactive”.
In the case of `C[C@H]1CCCCO[C@@H](CN(C)S(=O)(=O)c2ccccc2)[C@@H](C)CN([C@@H](C)CO)C(=O)c2cc(NC(=O)Nc3ccc(C(F)(F)F)cc3)ccc2O1`, the cytotoxicity call is “inactive”.
For `CN(C)S(=O)(=O)Nc1cccc(N)c1` the value was “inactive”; for `CN(C)/N=N/c1nc[nH]c1C(N)=O`, “inactive”.
Consider `C[C@H](CO)N1C[C@H](C)[C@H](CN(C)Cc2ccc(-c3ccccc3)cc2)Oc2ccc(NC(=O)Nc3ccc(F)cc3)cc2CC1=O`, for which the cytotoxicity call is “active”.
Consider `COc1ccc(NC(=O)Nc2ccc3c(c2)C(=O)N([C@@H](C)CO)C[C@@H](C)[C@H](CN(C)C(=O)C2CCCCC2)OCCCC[C@H](C)O3)cc1`, for which the cytotoxicity call is “inactive”.
Take `CCOC(=O)[C@H]1C/C=C/C[C@H](C(=O)OCC)C(=O)O[C@H]2[C@@H](OC)O[C@H](CO)[C@@H](OC(=O)Nc3cccc(F)c3)[C@@H]2OC1=O`: the cytotoxicity call is “active”.
Consider `Cc1cn(CCN2CCN(c3ccccc3-c3cc(C#N)cc(C(=O)NCCCN4CCCC4)c3)CC2)c2ccccc12`, for which the cytotoxicity call is “active”.
`C[C@H](CO)N1C[C@H](C)[C@@H](CN(C)C(=O)Nc2ccc(F)cc2)Oc2ccc(NC(=O)Cn3cnnn3)cc2C1=O`: the cytotoxicity call is “inactive”.
On to `COC(=O)c1c2oc(c1C(=O)OC)C(=O)N[C@H](Cc1ccccc1)Cn1cc(nn1)CNC(=O)[C@H](Cc1ccccc1)NC(=O)N[C@@H](CO)CC2`, for which the cytotoxicity call was “inactive”.
Take `C[C@H](CO)N1C[C@H](C)[C@@H](CN(C)CC2CCCCC2)Oc2ccc(NC(=O)Nc3ccc(F)cc3)cc2CC1=O`: the cytotoxicity call was “inactive”.
On to `CCCN(C)C[C@H]1OCCCC[C@@H](C)Oc2ccc(NC(=O)C3CCCCC3)cc2C(=O)N([C@H](C)CO)C[C@@H]1C`, for which the cytotoxicity call is “inactive”.
`C[C@@H]1CN([C@H](C)CO)C(=O)c2cc(NC(=O)CCC(F)(F)F)ccc2O[C@@H](C)CCCCO[C@@H]1CN(C)Cc1ccc(Cl)c(Cl)c1`: the cytotoxicity call is “active”.
In the case of `C[C@H](CO)N1C[C@H](C)[C@H](CN(C)S(=O)(=O)c2cccs2)Oc2ncc(C#CC(C)(C)O)cc2C1=O`, the cytotoxicity call was “inactive”.
For `COc1ccccc1CNC(=O)C[C@@H]1C[C@@H]2c3cc(NC(=O)Nc4ccc(C(F)(F)F)cc4)ccc3O[C@@H]2[C@@H](CO)O1` the value was “inactive”; for `CC[N+](C)(CC)Cc1ccccc1`, “inactive”; for `COc1ccc(CN(C)C[C@@H]2OCCCC[C@@H](C)Oc3ccc(NC(=O)Nc4ccc(C(F)(F)F)cc4)cc3C(=O)N([C@H](C)CO)C[C@H]2C)cc1`, “active”.
With `C[C@H](CO)N1C[C@H](C)[C@@H](CN(C)C(=O)Nc2ccc(F)cc2)OCCCC[C@H](C)Oc2ccc(NC(=O)Nc3cccc4ccccc34)cc2C1=O`, the cytotoxicity call is “inactive”.
For `C[C@@H]1CN([C@H](C)CO)S(=O)(=O)c2ccc(C#Cc3ccncc3)cc2O[C@@H]1CN(C)C(=O)C1CCOCC1` the value was “inactive”; for `C[C@@H]1CCCCO[C@@H](CN(C)S(=O)(=O)c2ccccc2)[C@H](C)CN([C@@H](C)CO)C(=O)c2cc(NS(=O)(=O)c3cn(C)cn3)ccc2O1`, “inactive”.
Turning to `C[C@@H]1CN([C@H](C)CO)C(=O)c2cccc(NC(=O)Nc3ccc(C(F)(F)F)cc3)c2O[C@@H]1CN(C)C(=O)Nc1ccc(C(F)(F)F)cc1`, the cytotoxicity call was “active”.

The values above are taken from the antibiotic and cytotoxicity screens of Wong et al. (2023).
